This passage reports growth results from PubChem BioAssay (NCI).

Each structure is given as a SMILES string. Several values for one entry are separate records, joined by “and”; a condition that tells them apart may be missing. Identical values can stand only once. Compounds without any hit were thinned out: in the full panel of roughly 83,000, 20% have a hit.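 Cell lines were cultured in 96-well plates, exposed to a single compound concentration, and assessed for percent growth 48 hours later.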 Values without a mark were called inactive. Activity calls are given as the source filed them.

The first experiment deals with SN12C renal. The experiment in a line: NCI-60 one-dose screen, 48 h (100 = growth as untreated, 0 = no growth, -100 = all killed). The conditions noted are these: 10 µM. How it is done: Growth inhibition of the SN12C human tumor cell line is measured as a screen for anti-cancer activity. Cells are grown in 96 well plates and exposed to the test compound for 48 hours. Compounds are tested at a single concentration, which is 10^-5 M for most compounds. The reported endpoint is percent growth (GI% or GIPRCNT), where numbers from 0 - 100% represent growth inhibition, and numbers from -100% - 0 represent cell death. For example, a value of 40 represents 60% growth inhibition. A value of 0 means no net growth occurred over the course of the experiment. A value of -40 indicates 40% of cells at the beginning of the experiment died by the end of the experiment. A value of -100 means all cells are dead at the end of the experiment.
NCI-60 Human Tumor Cell Lines Screen was performed using the standard one-dose NCI protocol, which is described in more detail at https://dtp.cancer.gov/discovery_development/nci-60/default.htm.
Compounds with GIPRCNT values below 10 were considered active. Activity score was based on GIPRCNT using the following formula: […]
Score is 0 for GIPRCNT values of 100 or above, 50 for GIPRCNT values of 0, and 100 for GIPRCNT values of -100.
On to `O=C(O)CCCc1ccc(N(CCCl)CCCl)cc1`, for which the growth was 82.9% and 86.8%.

The same experiment, now with this note: 10 µM unless noted.
With `O=c1[nH]c(=O)n(Cl)c(=O)n1Cl`, the growth is 94.2% and 108%. Take `CC[C@@H](C)C(=O)O[C@H]1[C@H](O)[C@H]2[C@@H](CN3C[C@@H](C)CC[C@H]3[C@@]2(C)O)[C@@H]2C[C@]34O[C@]5(O)[C@@H](OC(=O)[C@@](C)(O)CC)CC[C@@]3(C)[C@@H]5[C@@H](OC(C)=O)[C@@H](OC(C)=O)[C@H]4[C@@]21O`: the growth is 97.1%. For `O=[N+]([O-])c1cc(Cl)c(Cl)cc1Cl`, the growth is 94.6% and 108%. On to `CC[PH+](CC)CC.O=COC1OC([S-])C(OC=O)C(OC=O)C1OC=O.[Au+]` (stereo not given), for which the growth is -90.9% (active). As to `O=C(CBr)OCCOC(=O)CBr`, the growth was 58%.

With `Oc1ccccc1C=NCCN=Cc1ccccc1O`, the growth was 102%. Turning to `C[N+]1(CC#CC[N+]2(C)CCCC2)CCCC1`, the growth was 102%. Turning to `C/C=C(/C)C(=O)O[C@H]1CC[C@@]2(C)[C@@H]3CC[C@H]4[C@]5(O)C[C@H](O)[C@@]6(O)[C@@H](CN7C[C@@H](C)CC[C@H]7[C@@]6(C)O)[C@]5(O)C[C@@]42O[C@@]13O`, the growth is 115%. As for `CCOP(=O)(NC)OCC`, the growth is 106%. Take `COc1ccc2c(c1)C1(C)CCN(C)CC(C1)C2O` (stereo not given): the growth was 99.3%.

With `NC1CN2CCC1CC2` (stereo not given), the growth was 108%. As for `CN1CCC2(CC1)C(C#N)C(=O)NC(=O)C2C#N` (stereo not given), the growth is 105%. Still for that read-out and setting: under `O=C/C=C/c1ccco1` stands 101%; under `CCCC1CCCCC12C(=O)NC(=O)NC2=O` (stereo not given), 101% and 106%. With `CC/C(=C(\c1ccc(OCCN2CCOCC2)cc1)c1ccc(OC(=O)Cc2ccccc2)cc1)c1ccc(Cl)cc1`, the growth was 98.6%. Still for that read-out and setting: under `CCCCOCCOP(=O)(OCCOCCCC)OCCOCCCC` stands 98%; under `CC1(C)CN=C(NN=C(/C=C/c2ccc(C(F)(F)F)cc2)/C=C/c2ccc(C(F)(F)F)cc2)NC1`, -74.3% (active); under `O=C(Cc1ccccc1)c1ccccc1`, 106%.

As for `O=C(CCCN1CCC2(CC1)C(=O)NCN2c1ccccc1)c1ccc(F)cc1`, the growth is 99.6% and 84.2%.

As for `C[C@]12CCc3sc(Nc4ccc(F)cc4F)nc3C1=CC[C@@H]1[C@@H]2CC[C@]2(C)C(=O)CC[C@@H]12`, the growth was 64.1%. Consider `COC(=O)C1=CO[C@@H](C)[C@@H]2CN3CCc4c([nH]c5cc(OC)ccc45)[C@@H]3C[C@H]12`, for which the growth is 87.8%. On the same count and under the same terms, then `Oc1ccc(O)c(Cl)c1`, with 89.7% and 99.6%.

For `C/C(=C(\c1ccc(OCCN2CCOCC2)cc1)c1ccc(OC(=O)Cc2ccccc2)cc1)c1ccc(Cl)cc1`, the growth was 91.2%. Same read-out and setting: then `Cc1cc(N)ccc1N`, with 95.7%; and `CC1(C)C2CCC1(CS(=O)(=O)O)C(=O)C2` (stereo not given), with 87.1% and 111%; and `CC[C@H](C)[C@H](NC(=O)[C@H]1CCCCN1C)C(=O)N(C)[C@H](C[C@@H](OC(C)=O)c1cccc(C(=O)N[C@@H](Cc2ccccc2)C[C@H](C)C(=O)OC)n1)C(C)C`, with 29.8%. As for `O=C1CN2CCC1CC2`, the growth is 106%. The same measure, in the same setting: then `CC[C@H](C)[C@H](NC(=O)[C@H]1CCCCN1C)C(=O)N(C)[C@H](C(=O)NC12CC(C(=O)N[C@@H](Cc3ccccc3)C[C@H](C)C(=O)OC)(C1)C2)C(C)C`, with 99%; and `CC[CH2][Sn]([Cl])([Cl])[CH2]CC.Oc1ccccc1C=NCCN=Cc1ccccc1O`, with 52.2% and 58.8%; and `COC1C(O)CC(OC2CC(Oc3cc4cc5c(c(O)c4c(O)c3C)C(=O)[C@@H](OC3CC(OC4CC(OC6CC(C)(O)C(OC(C)=O)C(C)O6)C(O)C(C)O4)C(O)C(C)O3)[C@H]([C@H](OC)C(=O)[C@@H](O)[C@@H](C)O)C5)OC(C)C2OC(C)=O)OC1C` (stereo not given in full), with 7.02% (active). As for `O=NN(c1ccccc1)c1ccccc1`, the growth was 98.1%. The same measure, in the same setting: under `COc1ccc(N)cc1N` stands 101%; under `C[C@]12CCc3nc(-c4ccc(O)c(O)c4)sc3C1=CC[C@@H]1[C@@H]2CC[C@]2(C)C(=O)CC[C@@H]12`, 72.7%. Same read-out and setting: under `Nc1c(Cl)c(Cl)nc(C(=O)O)c1Cl` stands 93.6%. `CO[C@@H]([CH2][Hg][O]C(=O)c1ccccc1)[C@@H]([CH2][Hg][O]C(=O)c1ccccc1)OC`: the growth was 98.2%. The same measure, in the same setting: under `Nc1ccc2c(c1)Cc1cc(N)ccc1-2` stands 90.5%. Same read-out and setting: then `OCCN=Cc1c[nH]c2ccccc12`, with 93.3%; and `CC[C@H](C)[C@H](NC(=O)[C@H]1CCCCN1C)C(=O)N(C)[C@H](CCc1nc(C(=O)N[C@@H](Cc2ccccc2)C[C@H](C)C(=O)O)cs1)C(C)C`, with 46.8%.

Still in this experiment, the particulars now being: 75 µM.
With `O=C(O)CCCc1ccc(N(CCCl)CCCl)cc1`, the growth is 41.2%.
